The sample as a whole holds a higher share of hits than the screen did.
ST2 IL33 inh: inhibitors of human ST2 (IL1RL1) binding to IL-33; Q01638; AlphaLISA ST2-Fc/biotin-IL-33 interaction, 1 h; inhibition, % for hits at 17 µM; 78,000 compounds, 2.3% hits; AID 1259354; in the data active = inhibition above about 30%
Target sequence (Q01638 whole entry, looked up): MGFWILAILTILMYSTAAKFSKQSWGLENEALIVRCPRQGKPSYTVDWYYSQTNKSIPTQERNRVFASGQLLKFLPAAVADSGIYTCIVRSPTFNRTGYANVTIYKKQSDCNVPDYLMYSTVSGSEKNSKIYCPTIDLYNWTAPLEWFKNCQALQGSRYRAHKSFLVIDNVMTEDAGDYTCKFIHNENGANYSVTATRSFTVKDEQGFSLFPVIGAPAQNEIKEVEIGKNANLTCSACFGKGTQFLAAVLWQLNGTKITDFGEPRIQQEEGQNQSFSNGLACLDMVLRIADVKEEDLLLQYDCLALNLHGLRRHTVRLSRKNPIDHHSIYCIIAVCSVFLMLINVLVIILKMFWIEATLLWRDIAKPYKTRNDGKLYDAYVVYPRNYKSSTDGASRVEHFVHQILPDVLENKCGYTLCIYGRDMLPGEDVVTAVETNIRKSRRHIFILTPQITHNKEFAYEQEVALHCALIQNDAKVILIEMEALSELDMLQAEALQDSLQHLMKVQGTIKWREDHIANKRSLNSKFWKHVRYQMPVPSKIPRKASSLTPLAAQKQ
Numbers stand for hits; i = inactive; ! = repeats disagree.

SMILES | ST2 IL33 inh
COc1cccc(C(=O)ON=C2C=CC(=O)C=C2)c1 | i
CC1CCN(C(=O)c2cccn3c(=O)c4sccc4nc23)CC1 | i
Cc1nc2cc(-c3ccccc3)nn2c(C)c1CCC(=O)Nc1ccc2c(c1)OCO2 | i
COc1ccccc1Nc1cc(C(F)(F)F)nc2c(OC)ccc(OC)c12 | 39%
CCOc1ccc(C2C3=C(CCCC3=O)NC3=C2C(=O)c2ccccc23)cc1 (configuration not stated) | 36%
CC(=O)n1cc(C(C[N+](=O)[O-])SCCN)c2ccccc21 (configuration not stated) | 30%
O=C(NCc1ccco1)C1[C@@H]2[C@H]3CC[C@H](C3)[C@H]12 (some centres not stated) | i
O=C(Nc1ccccc1F)C1CCN(S(=O)(=O)c2ccc(Cl)cc2)CC1 | i
COc1ccccc1NC1=CC(=NS(=O)(=O)c2ccc(C)cc2)c2ccccc2C1=O | 94%
CCC(C)NC(=O)Cn1c(=O)n(Cc2ccc(C(=O)NC(C)C)cc2)c(=O)c2cc(OC)c(OC)cc21 (configuration not stated) | i
CC(=O)Nc1ccc(NC2=CC(=NS(=O)(=O)c3ccccc3)c3ccccc3C2=O)cc1 | 83.0%
O=C(Oc1cc(O)c2c(c1)O[C@@H](c1ccc(O)c(O)c1)[C@H](O)C2)c1cc(O)c(O)c(O)c1 | i
Cc1nnc2n1N=C(c1ccc(Cl)cc1)CS2 | 39.0%!
Cc1nn(CCNC(=O)[C@@H]2C[C@@H](NC(=O)c3ccccc3)CN2)c(C)c1Cl | i
COc1cc(C2C(N3C(=O)c4ccccc4C3=O)C(=O)N2c2ccc(C)cc2)cc(OC)c1OC (configuration not stated) | i
O=C1CC2(CCCCC2)Oc2ccc(O)cc21 | i
c1ccc(-c2nnc([C@H]3CCN(Cc4ccco4)C3)o2)cc1 | i
CCOCCCNCc1ccc(OC)cc1OC | i
CC(C)C(C(=O)Nc1ccc([N+](=O)[O-])cc1)N1C(=O)c2ccccc2C1=O (configuration not stated) | i
O=C(CN1CCC(c2ccccc2)C1)NCc1cccnc1N1CCOCC1 (configuration not stated) | i
CCC(CC)C(=O)Nc1cc(C)ccc1OCc1cc(=O)n2oc(C)cc2n1 | i
O=C(Nc1ccccc1F)c1cc(=O)c2ccccc2o1 | i
NS(=O)(=O)c1ccc(NC(=O)c2ccccc2)cc1 | i
Cc1ccc(C2=N/C(=C\C(Br)=C\c3ccccc3)C(=O)O2)cc1[N+](=O)[O-] | i
O=C(NC(Nc1ccc(Cl)c(Cl)c1)C(=O)c1ccccc1)c1cccs1 (configuration not stated) | i
SMILES | ST2 IL33 inh
O=C(Nc1ccc2nc(-c3ccco3)c(-c3ccco3)nc2c1)N1CCSCC1 | 30%
Oc1cc(O)cc(/C=C/c2ccc(O)c(O)c2)c1 | 33%
Cc1ccc(C2c3nc[nH]c3CCN2Cc2cc(C)ccc2O)cc1 (configuration not stated) | i
CCC(C)c1ccc(NC(=O)c2ccccc2[N+](=O)[O-])cc1 (configuration not stated) | i
O=C(NC1CC1)c1cc(N2CCCOC(CN3CCCC3)C2)ccn1 (configuration not stated) | i
COc1cc(NC(=O)c2cc(OC)cc(OC)c2)cc(OC)c1 | i
CCOC(=O)C1(CCc2ccccc2)CCCN(Cc2ccncc2)C1 (configuration not stated) | i
CCN(CC)c1ccc(N=Cc2ccc(N(CC)CC)cc2O)cc1 | 60%
CCOc1ccc(C2=C/C(=C/c3ccccc3OC)C(=O)O2)cc1 | 46.0%
Cc1ccc(/C=C2/SC(N3CCC(C)CC3)=NC2=O)o1 | 30%
CCN(CC)CCn1c2ccccc2n2nc(C)c(=O)nc12 | i
Cc1ccc(NC2c3ccccc3C(=O)N2Cc2ccccc2)cc1F (configuration not stated) | i
Cc1ncsc1C(=O)N1CCCN(CC2CC2)C(C(C)C)C1 (configuration not stated) | i
COc1ccc2nc(NC3=NC(c4ccccc4)CC(=O)N3)nc(C)c2c1 (configuration not stated) | i
CCS(=O)(=O)N1CCN(c2ccc([N+](=O)[O-])c(NCc3cccnc3)c2)CC1 | i
CCCCOC(=O)Nc1ccccc1F | i
O=C(CN1CCCCCC1)N1CCCc2c1c(=O)oc1ccc(O)cc21 | i
O=C1C=CC(=O)C(C2=C3C(=O)N(CCc4ccccc4)CC(=O)N3CCC2)=C1 | 38%
COc1ccc(OCC(=O)Nc2ccc(OC)cc2[N+](=O)[O-])cc1 | i
Cc1[nH]c2ccccc2c1C(=O)CCC(=O)O | i
Cc1cccc2sc(NC(=O)c3cnc4sccn4c3=O)nc12 | i
CC1CCCC(NC(=O)CN2C(=O)/C(=C/c3ccccc3F)Sc3ccccc32)C1C (configuration not stated) | 32%
O=C(CN1C(=O)/C(=C\c2cccc(Cl)c2)Sc2ccccc21)NCc1cccnc1 | i
COC(=O)C1=C(NC(=O)c2ccc(Cl)cc2)CCS1 | i
CCOc1ccc(NC(=O)c2ccccc2F)cc1 | i
SMILES | ST2 IL33 inh
COC(=O)[C@]1(O)C[C@@H](O)[C@@H](O)[C@H](OC(=O)/C=C/c2ccc(O)c(O)c2)C1 | i
Cc1ccc(CNC(=O)CN(C)S(=O)(=O)c2ccc(Br)cc2)cc1 | i
COc1cccc(NC(=O)c2ccc(=O)n(Cc3ccc(F)cc3)c2)c1 | i
c1nc2c([nH]1)CCNC2c1ccc(-c2ccc3c(c2)OCCO3)cc1 (configuration not stated) | i
CCOc1ccc(-c2nc3s/c(=C\c4ccc(OC)cc4)c(=O)n3n2)cc1 | i
COc1ccc(C2CC(c3ccccc3)=NN2C(=O)c2cc(OC)c(OC)c(OC)c2)cc1 (configuration not stated) | i
COc1ccc(N(C)S(=O)(=O)c2ccc3c(c2)c(=O)n(C)c(=O)n3C)cc1 | i
CCc1ccc(S(=O)(=O)NCC(=O)O)cc1 | i
Cn1c(=O)oc2ccc(C(=O)N3CCC4(CCCNC4)C3)cc21 (configuration not stated) | i
N#Cc1nc(COc2ccccc2F)oc1N1CCCCC1 | 53%
COc1cc(/C=C2\C=C(c3ccc(Cl)cc3)OC2=O)c([N+](=O)[O-])cc1OC | i
Cc1nc2c(c(=O)[nH]1)CCN(C(=O)c1cc(-n3cccn3)ccc1Cl)C2 | i
CCN(Cc1ccccc1)Cc1ccc(N(C)C)cc1 | 36%
CCC(=O)N1CCN(c2ccc(F)cc2[N+](=O)[O-])CC1 | i
CCOC(=O)C(C)Sc1nc(CC)c(C)cc1C#N (configuration not stated) | i
O=C1C(Br)=C(Br)C(=O)c2ccccc21 | i
O=C(NCCc1ccccc1)c1ccc2c(c1)N(Cc1ccccc1F)C(=O)CS2 | i
COc1ccc(C=Nc2ccc(O)cc2)c(OC)c1 | 32.0%
Cn1c(OCc2cccnc2)nc2c1c(=O)n(Cc1ccc(Cl)cc1)c(=O)n2C | i
CCc1nnc(CNc2nc(-c3ccccc3)nc3c2CCNC3)s1 | i
COc1ccccc1-c1cc(C(F)(F)F)nc(S(C)(=O)=O)n1 | i
NCCCCC(=O)O | i
O=C(Nc1ccc(S(=O)(=O)Nc2nccs2)cc1)C1(c2ccccc2)CCOCC1 | i
Cc1cc(C)n(C(Nc2ccc(Br)cn2)c2ccc(C)o2)n1 (configuration not stated) | i
COc1ccc(N=Cc2cc(Br)cc(Cl)c2O)cc1 | i
CC1(C)C(C=C(Cl)Cl)C1C(=O)NC(c1ccccc1)C(Cl)(Cl)Cl (configuration not stated) | i
CCc1cccc(NC(=O)c2cc3cc4ccc(OC)cc4nc3o2)c1 | i
Cc1[nH]c2ccc(Cl)cc2c(=O)c1CN1CCOCC1 | i
O=[N+]([O-])c1ccc(N2CCN(Cc3ccc(Br)s3)CC2)cc1 | 36%
O=C(COc1ccc2ccccc2c1)Nc1nc2ccccc2s1 | i
